Assay results: PubChem BioAssay (NCI)
This is part of a sample that, as a whole, favours compounds with a hit. Of some 83,000 tested, about 20% had one in any assay.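 Testing used 96-well plates and a 48-hour single-concentration exposure. Example: -40 means 40% of the starting cells died.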 Values without a mark were called inactive. Activity calls are given as the source filed them. Rule for the calls: active = growth percent below 10; inactive = the rest.

Tests used:
Experiment in all cases: NCI-60 one-dose screen, 48 h (100 = growth as untreated, 0 = no growth, -100 = all killed)
Conditions in all cases: 10 µM unless noted
SR leukemia = tested on: SR leukemia
RPMI-8226 leukemia = tested on: RPMI-8226 leukemia
OVCAR-8 ovarian = tested on: OVCAR-8 ovarian
OVCAR-5 ovarian = tested on: OVCAR-5 ovarian
OVCAR-4 ovarian = tested on: OVCAR-4 ovarian
SK-OV-3 ovarian = tested on: SK-OV-3 ovarian
IGROV1 ovarian = tested on: IGROV1 ovarian
OVCAR-3 ovarian = tested on: OVCAR-3 ovarian
HS 578T breast = tested on: HS 578T breast
NCI/ADR-RES ovarian = tested on: NCI/ADR-RES ovarian

Row | Compound | growth (SR leukemia) | growth (RPMI-8226 leukemia) | growth (OVCAR-8 ovarian) | growth (OVCAR-5 ovarian) | growth (OVCAR-4 ovarian) | growth (SK-OV-3 ovarian) | growth (IGROV1 ovarian) | growth (OVCAR-3 ovarian) | growth (HS 578T breast) | growth (NCI/ADR-RES ovarian)
1 | Cc1cc(N2CCCCCC2)nc(NC2CCCC(Nc3ccnc4cc(Cl)ccc34)C2)n1 (stereo not given) | -65.8% (active) | -57% (active) | -85.3% (active) | -24.8% (active) | -63.9% (active) | -82.8% (active) | -47.1% (active) | -78.6% (active) | -51.3% (active) | -72.2% (active)
2 | COc1cc2c(cc1OC)C(Sc1ccc(SC)cc1)c1c(nc(N)c(C#N)c1N)O2 (stereo not given) | -37.4% (active) | -37.9% (active) | -90.6% (active) | -63.1% (active) | -94.8% (active) | -85.1% (active) | -68.9% (active) | -88.7% (active) | 4.87% (active) | -23.2% (active)
3 | CN1CCN(CCCOc2cccc3nc(Nc4cc(Cl)cc(Cl)c4)ccc23)CC1 | -30.2% (active) | -14.8% (active) | 51.4% | 3.71% (active) | 42.7% | 90.2% | 42.8% | 26.3% | 37.5% | 6.46% (active)
4 | Cc1ccc2c(C(C[N+](=O)[O-])c3ccccc3F)c(-c3ccccc3)[nH]c2c1 (stereo not given) | 25.8% | 51.5% | 56.5% | 74.4% | 65.7% | 31.5% | 32% | 13.2% | 33.8% | 23.9%
5 | C/C1=C\CC[C@@]2(C)O[C@H]2[C@H]2OC(=O)C(CN3CCN(CC4C(=O)O[C@H]5[C@H]4CC/C(C)=C/CC[C@@]4(C)O[C@@H]54)CC3)[C@@H]2CC1 (stereo not given in full) | 66% | 79% | 91.5% | 103% | 103% | 110% | 101% | 79.7% | 98.7% | 101%
6 | CCN1CCN(c2nc(NCCNc3ccnc4cc(Cl)ccc34)c3ccccc3n2)CC1 | -25.5% (active) | -25.4% (active) | 2.98% (active) | 53.7% | 33.7% | 51.8% | 28.6% | 8.7% (active) | 49.8% | 70.3%
7 | O=c1c2c3c(sc2nc(N/N=C/c2cn(-c4ccccc4)nc2-c2ccc(Cl)cc2)n1Cc1ccccc1)CCCC3 | 59.3% | 119% | 98.2% | 121% | 109% | 102% | 92.4% | 106% | 94.2% | 108%
8 | CCN=C1C=CC(=C(c2ccc(N)cc2)c2ccc(N(CC)CC)c(C)c2)C=C1 | -17.6% (active) | -30.8% (active) | 1.54% (active) | 18.2% | 24.2% | 6.51% (active) | 11.6% | -28.9% (active) | -24.6% (active) | 67.7%
9 | Brc1ccc(-c2csc(Nc3ccccn3)n2)cc1 | 68.8% | 68% | 101% | 92.4% | 50% | 82.7% | 79.4% | 82.9% | 114% | 74%
10 | CC1CCNC(C)C1 (stereo not given) | 105% | 98.2% | 107% | 113% | 99.6% | 99.6% | 116% | 112% | 104% | 106%
11 | CCOc1ccc(-n2nc(C(=O)Nc3cc(OC)c(OC)c(OC)c3)nc2-c2cc(OC)c(OC)c(OC)c2)cc1 | 40.7% | 55.7% | 74% | 102% | 68.1% | 99.7% | 90.8% | 86.9% | 65.6% | 85.8%
12 | CC(C)CSc1nc(N)nc2c1ncn2C1OC(CO)C(O)C1O (stereo not given) | 111% | 103% | 110% | 93% | 109% | 103% | 93.4% | 116% | 103% | 103%
13 | COc1cccc2c1C(=O)c1c(O)c3c(c(O)c1C2=O)C[C@](O)(C(=O)CO)C[C@H]3O[C@@H]1C[C@@H](NC(=O)CCCCCN(C)C2(c3ccc(F)cc3)CC3CCC2C3)[C@H](O)[C@@H](C)O1 (stereo not given in full) | -45.7% (active) | -35.4% (active) | 21.5% | -51.6% (active) | 0.206% (active) | 79.5% | 56% | 5.02% (active) | 57.6% | 80.2%
14 | O=C(Cc1ccc(/C=C/C(=O)c2ncc[nH]2)cc1)Nc1ccc(F)cc1 | -2.77% (active) | -17.9% (active) | -6.92% (active) | 49.1% | 36.6% | 52% | 39% | 2.36% (active) | 35.4% | 14.5%
15 | CC[N+](CC)=c1sc2c(s1)C(c1ccc(Cl)cc1)Oc1ccc(Cl)cc1-2 (stereo not given) | 14.8% | -31.4% (active) | 10.7% | 15.1% | 9.29% (active) | -6.15% (active) | 9.22% (active) | 1.97% (active) | 18.3% | 88.9%
16 | CCOC(=O)c1sc2nc(-c3cccc(OC)c3)nc(N3CCOCC3)c2c1C | 98.4% | 87.8% | 102% | 96.6% | 96.2% | 102% | 87.3% | 108% | 104% | 90%
17 | O=[N+]([O-])c1cnc(N2CCN(CC3CC3)CC2)nc1N1CCN(CC2CC2)CC1 | 115% | 100% | 104% | 92.2% | 95% | 111% | 90.6% | 98.6% | 77.5% | 90.2%
18 | O=C1CSC(=S)N1CCc1ccc(O)cc1 | 26.4% | 37.9% | 92.6% | 101% | 89.5% | 99.2% | 101% | 78.3% | 84.3% | 94.7%
19 | CCOc1nc(-c2ccccc2)cc2c(O)c(C(=O)N/N=C/c3ccc(O)cc3O)[nH]c(=O)c12 | 27% | 38% | 14.5% | 43.6% | 39.3% | 41.6% | 15.6% | 30.9% | 82.9% | -40.1% (active)
20 | Cc1cc2nc(NC(=O)CN3CCN(CCN4C(=O)c5cccc6cccc(c56)C4=O)CC3)sc2cc1C | 35.3% | 57.8% | 79.7% | 93.6% | 84.3% | 102% | 77.6% | 101% | 92% | 79%
21 | OCc1ccc(N2CCc3cccc(F)c3C2)cc1Cl | 87.6% [0.1 µM] | 71.4% [0.1 µM] | 91.4% [0.1 µM] | -11.7% [0.1 µM] (active) | 32.7% [0.1 µM] | 72.5% [0.1 µM] | 21.2% [0.1 µM] | 11.8% [0.1 µM] | 99.2% [0.1 µM] | 87% [0.1 µM]
22 | COc1cc(-c2nn(-c3ccc(C)cc3)cc2C(=O)O)ccc1O | 85.3% | 90.9% | 98.9% | 113% | 109% | 94% | 94.2% | 93.4% | 103% | 94.5%
23 | COc1ccc(-n2nc(C)c3c(Nc4ccc(NC(=O)Nc5c(Cl)cccc5Cl)cc4)ncnc32)cc1 | 32.2% | 50.7% | 56% | 97.8% | 60.9% | 83.3% | 71.7% | 40.8% | 71.7% | 55.9%
24 | O=C1c2cc3c(cc2-c2c1c1cc(F)c(F)cc1c(=O)n2CCCn1ccnc1)OCO3 | -2.4% (active) | -10.1% (active) | 12.1% | 2.22% (active) | 20.9% | 6.12% (active) | 21.2% | -7.17% (active) | 52.5% | 6.95% (active)
25 | CC(=O)c1cc2c(N)c(C(=O)Nc3cccc4ccccc34)sc2nc1C | 12.7% | 10.2% | 21.5% | 64% | 59.6% | 26.8% | 34.7% | -5.38% (active) | 38.2% | 16.3%
26 | O=C(/C=C/C=C/c1ccc2c(c1)OCO2)N/N=C\c1ccc(O)cc1O | 21.3% | 47.7% | 22.8% | 42.5% | 9.43% (active) | 27% | 28.9% | 9.27% (active) | 70.2% | 5.15% (active)
